The values below come from PubChem BioAssay (NCATS).

The structures appear in SMILES notation. Results filed as inconclusive are left out. Where a call stands in place of a potency, no number is given. Activity calls are given as the source filed them. Calls follow the shape of the dose curve; as a rule, active = well fitted cell-killing curve with a large enough effect; inconclusive = small, poorly fitted or top-dose-only effect, or effect the other way; inactive = no such curve, though single readings can be large or run the other way.
Potency is read from the fitted curve at half-maximal effect.

This test is described as follows: Quantitative highthroughput screen to assess conditional lethalithy of SEM cells grown in RPMI1640 with dialyzed fetal bovine serum (RPMI+ds) (AID 1963884). Also: nearly all actives have a fitted effect of over 35% in size. As to conditions: SEM B-ALL cells, RPMI+dialyzed FBS, CellTiter-Glo viability, 48 h; series mostly up to 45.8 µM. The text has this:
Assay Provider: Jason Cantor Ph.D.
Department of Biochemistry
University of Wisconsin-Madison, Madison, WI, USA
Chemical screening studies have identified drug sensitivities across hundreds of cancer cell lines but most putative therapeutics fail to translate. Discovery and development of drug candidates in models that more accurately reflect nutrient levels in human blood is a major challenge. Here we performed high-throughput screens in conventional versus Human Plasma-Like Medium (HPLM) to identify compounds that were "missed" when screening using the artificial culture condition. Sets of conditional anticancer compounds spanned phases of clinical development and included non-oncology drugs were assessed. […] We also traced conditional phenotypes for several chemotherapeutics to availability of HPLM-specific metabolites and confirmed others for compounds whose reported targets are encoded by nonessential genes. Our findings establish generalizable strategies for exploiting conditional lethality in HPLM to reveal therapeutic candidates and mechanisms of action in cancer cells.
Described herein are the results of each viability screens against three cell lines: NOMO1 (an acute myeloid leukemia cell line); P12-Ichikawa (a T-cell acute lymphoblastic leukemia); and SEM (a B-cell ALL). Each assay was screened using 3 different cell culture media: homemade human plasma-Like medium with 10% dialyzed fetal bovine serum (HPLM+ds); RPMI1640 with 10% untreated FBS and 5mM glucose (RPMI+s); and RPMI1640 with 10% dialyzed fetal bovine serum and 5 mM glucose (RPMI+ds).
PROTOCOL TABLE (as described by Inglese J, Shamu CE and Guy RK. 2007)
SEQUENCE No. (e.g., 1, 2, 3, etc.); […] (e.g., Cells, Incubation, Reagent, etc.); VALUE and DESCRIPTION.
1; Cells; 5 uL; white, solid bottom 1536-well Greiner assay plate.
2; Compounds; 23 nL; Kalypsis pin tool (Wako USA) equipped with a 1536-well pin head to transfer to the assay plates.
3; Incubation; 48 hours; 37C incubation.
4; Reagent; 3 uL; CellTiter Glo (Promega).
5; Incubation; 5 min, room temperature
6; Detection; Luminescence, Viewlux PerkinElmer.
NOTES (numbers refer to Sequence numbers above)
1. Briefly, 5 ul of cell reagent was dispensed using a Multidrop Combi Dispenser. The NOMO1 and SEM cells were plated at 500 cells/well and the P12-Ichikawa line at 1000 cells/well.
2. After seeding the cells, 23 nL of MIPE 4.1 library compounds (in DMSO) were added to each plate using a Kalypsys 1536 Pintool dispenser. Bortezomib at final concentration of […] and DMSO were added to each plate as positive and negative controls respectively. For each screen, MIPE 4.1 compounds were added over an eleven-point concentration range […] in 3-fold dilutions.
3. Each plate was covered with a stainless steel gasketed lid to prevent evaporation and incubated for 48 hour at 37C, 95% relative humidity, and 5% CO2.
4-5. Three microliter CellTilter-GloTM luminescent substrate mix (Promega) reagent was added to the assay plate and incubated at room temperature for 5 min.
6. The luminescence signal was measured using a ViewLux (PerkinElmer) multiplate reader with a 2 second exposure time per plate. Data for each compound were normalized as percent viability such that measurements for DMSO and the empty well controls in each plate were defined as 100% and 0%, respectively.
(In general: ATP-based viability assays read luminescence as a measure of living cells.)
Consider `CC(C)Nc1cc(-c2c[nH]c(C(=O)N[C@H](CO)c3cccc(Cl)c3)c2)c(Cl)cn1`, for which the Potency is 16.6 µM (active).
Then `c1ccc([C@H]2CN3CCSC3=N2)cc1`, with “inactive”; and `COc1cc2ncn(-c3cc(OCc4ccccc4C(F)(F)F)c(C(N)=O)s3)c2cc1OC`, with 2.64 µM (active).
Then `CC1CNc2c(cccc2S(=O)(=O)N[C@@H](CCCN=C(N)N)C(=O)N2CC[C@@H](C)C[C@@H]2C(=O)O)C1` (stereo not given in full), with “inactive”; and `CCCNCC(O)COc1ccccc1C(=O)CCc1ccccc1` (stereo not given), with “inactive”.
The value for `Cc1ccc(S(=O)(=O)Nc2nc3ccccc3nc2Nc2ccc3nsnc3c2)cc1` was 4.07 µM (active); that for `CNC(=O)c1c(F)cccc1Nc1nc(Nc2cc3c(cc2OC)CCN3C(=O)CN(C)C)nc2[nH]ccc12` was 0.296 µM (active); that for `N=C(N)c1ccc2cc(OC(=O)c3ccc(N=C(N)N)cc3)ccc2c1` was “inactive”.
As to `CO[C@@H]1[C@@H](OC(N)=O)[C@@H](O)[C@H](Oc2ccc3c(O)c(NC(=O)c4ccc(O)c(CC=C(C)C)c4)c(=O)oc3c2C)OC1(C)C`, the Potency entry was “inactive”.
Then `Cc1cc2c(F)c(Oc3ncnn4cc(OC[C@@H](C)O)c(C)c34)ccc2[nH]1`, with 9.35 µM (active); and `C[C@]12CC[C@H](O)CC1=CCC1C2CC[C@]2(C)C(n3cnc4ccccc43)=CCC12` (stereo not given in full), with “inactive”.
Then `O=C(CCCN1CCC(O)(c2ccc(Cl)cc2)CC1)c1ccc(F)cc1`, with “inactive”; and `CCC[C@@H]1C[C@@H](C(=O)N[C@@H]([C@H]2O[C@H](SC)[C@H](O)[C@@H](O)[C@H]2O)[C@@H](C)O)N(C)C1`, with “inactive”; and `CCCOc1ccc(C(=O)OCCN(CC)CC)cc1N`, with “inactive”.
Then `CC(=O)O[C@]1(C(C)=O)CC[C@H]2[C@@H]3C=C(C)C4=CC(=O)CC[C@]4(C)[C@@H]3CC[C@@]21C`, with “inactive”; and `Oc1ccc(C2CNCCc3c2cc(O)c(O)c3Cl)cc1` (stereo not given), with “inactive”; and `O=C1NC(=O)C(=Cc2ccc3c(c2)OC(F)(F)O3)S1`, with “inactive”.
For the molecule `C[C@H](NCc1ccc(OCc2cccc(F)c2)cc1)C(N)=O`, the Potency was 0.332 µM (active).
The value for `CN1CCN(Cc2ccc(NC(=O)Nc3ccc(Oc4cc(NC(=O)C5CC5)ncn4)cc3)cc2C(F)(F)F)CC1` was 0.0083 µM (active).
The value for `COc1ccc2[nH]cc(CCNC(C)=O)c2c1` was “inactive”; that for `Cc1nc2n(c(=O)c1CCN1CCC(c3noc4cc(F)ccc34)CC1)CCCC2` was “inactive”.
For `Cc1cccc(N(C)C(=S)Oc2ccc3ccccc3c2)c1`, the Potency entry is “inactive”.
With `Cc1[nH]c(=O)c(C#N)cc1-c1ccc2nccn2c1`, the Potency result is “inactive”.
Take `COc1ccc(OC)c(-c2nnc3ccc(-c4ccc(OC)c(O[C@@H]5CCOC5)c4)nn23)c1`: the Potency entry is “inactive”.
Consider `O=C(C=Cc1cccnc1)NCCCCC1CCN(C(=O)c2ccccc2)CC1`, for which the Potency was 0.0019 µM (active).
Then `Cc1nc(Nc2n[nH]c3c2CN(C(=O)N[C@H](CN(C)C)c2ccccc2)C3(C)C)c2sccc2n1`, with 1.18 µM (active); and `CS(=O)(=O)c1ccc(-c2cnc(N)c(C(=O)Nc3ccccc3)n2)cc1`, with 8.33 µM (active); and `CON=C(C(=O)N[C@@H]1C(=O)N2C(C(=O)O)=C(Cn3ccc(=N)n3CCO)CS[C@H]12)c1csc(N)n1`, with “inactive”.
The value for `O=C(Cc1ccc(-c2ccc(OCCN3CCOCC3)cc2)cn1)NCc1ccccc1` was 0.0296 µM (active); that for `Cc1ccc(C(=O)Nc2cccc(C(F)(F)F)c2)cc1-c1ccc2nc(NCCN3CCOCC3)ncc2c1` was 4.18 µM (active).
The value for `Nc1ncn([C@@H]2O[C@H](CO)[C@@H](O)[C@@H]2O)c(=O)n1` was 4.69 µM (active).
Consider `CC#CCn1c(N2CCC[C@@H](N)C2)nc2c1c(=O)n(Cc1nc(C)c3ccccc3n1)c(=O)n2C`, for which the Potency result is “inactive”.
Then `Cc1ccc(C(=O)c2cc(O)c(O)c([N+](=O)[O-])c2)cc1`, with “inactive”; and `NC(N)=NC(=O)c1nc(Cl)c(N)nc1N`, with “inactive”.
The value for `COc1cc(O)c2c(c1)C1OC1C[C@H](O)[C@H](O)C(=O)C=CC[C@H](C)OC2=O` (stereo not given in full) was 4.18 µM (active); that for `COc1ccc2cc([C@H](C)C(=O)O)ccc2c1` was 10.5 µM (active).
As for `O=c1ccn([C@@H]2O[C@H](CO)[C@H](O)[C@@H]2F)c(=O)[nH]1`, the Potency entry was “inactive”.
In the case of `CC1=C(C(=O)O)N2C(=O)[C@@H](NC(=O)C(N)c3ccccc3)[C@H]2SC1` (stereo not given in full), the Potency entry is “inactive”.
The value for `O=C1c2c(O)cccc2[C@@H]([C@@H]2O[C@H](CO)[C@@H](O)[C@H](O)[C@H]2O)c2cc(CO)cc(O)c21` was “inactive”.
Then `CN(C)CCc1c[nH]c2ccc(CS(=O)(=O)N3CCCC3)cc12`, with 14.8 µM (active).
